According to PubChem BioAssay AID1159580 (chemical genetic matrix, 2015):
Among all 5,500 compounds or so, about 2,000 (36%) were called active. Another 18% or so got no clear call; they are omitted. Cut-off read from the data, not from the text of the source: active = normalized growth mostly below about 0.91 (no sharp cut-off); inconclusive = no clear call, values can overlap the other calls; inactive = mostly above about 0.92. This is one part of the list.

Assay: chemical genetic growth profiling, strain panel (AID 1159580);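 note: tested at 20 µM; growth read once vehicle control cultures reached saturation at 30 °C; 1 = growth at the plate median or of vehicle wells; lower values mean less growth of the strain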
Settings: S. cerevisiae deletion strains, growth OD

Measured: normalized growth

COc1cccc(NC(=S)NC2CC(C)CC(C)(C)C2)c1 (stereo unspecified)
inactive: locus YAR019C, strain CDC15, hits give low values 0.986 | locus YBL105C, strain PKC1, hits give low values 0.986 | locus YBR135W, strain CKS1, hits give low values 0.973 | locus YBR136W, strain MEC1, hits give low values 0.985 | locus YBR160W, strain CDC28, hits give low values 0.978 | locus YDL017W, strain CDC7, hits give low values 0.984 | locus YDL028C, strain MPS1, hits give low values 0.99 | locus YDL101C, strain DUN1, hits give low values 0.975 | locus YDL108W, strain KIN28, hits give low values 0.989 | locus YDL132W, strain cdc53, hits give low values 0.984 | locus YDL214C, strain PRR2, hits give low values 0.986 | locus YDR052C, strain DBF4, hits give low values 0.99 | locus YDR054C, strain cdc34, hits give low values 0.967 | locus YDR226W, strain ADK1, hits give low values 0.972 | locus YDR477W, strain SNF1, hits give low values 0.98 | locus YER123W, strain YCK3, hits give low values 0.962 | locus YER133W, strain GLC7, hits give low values 0.962 | locus YFL009W, strain cdc4, hits give low values 0.98 | locus YFL029C, strain CAK1, hits give low values 0.99 | locus YFR003C, strain YPI1, hits give low values 0.984 | locus YFR019W, strain FAB1, hits give low values 1.02 | locus YFR028C, strain CDC14, hits give low values 0.966 | locus YGR040W, strain KSS1, hits give low values 0.979 | locus YGR052W, strain FMP48, hits give low values 1.02 | locus YGR092W, strain DBF2, hits give low values 0.895 | locus YHR030C, strain SLT2, hits give low values 0.927 | locus YHR079C, strain IRE1, hits give low values 0.922 | locus YHR082C, strain KSP1, hits give low values 1.08 | locus YHR205W, strain SCH9, hits give low values 0.995 | locus YIL147C, strain SLN1, hits give low values 0.981 | locus YJL095W, strain BCK1, hits give low values 0.929 | locus YJL128C, strain PBS2, hits give low values 0.954 | locus YJL157C, strain FAR1, hits give low values 0.976 | locus YJR016C, strain ILV3, hits give low values 0.986 | locus YJR066W, strain TOR1 (second series), hits give low values 0.979 | locus YJR066W, strain TOR1, hits give low values 1.07 | locus YKL048C, strain ELM1, hits give low values 0.989 | locus YKL067W, strain YNK1, hits give low values 0.983 | locus YKL101W, strain HSL1, hits give low values 0.996 | locus YKL193C, strain SDS22, hits give low values 0.981 | locus YKL203C, strain TOR2, hits give low values 1.03 | locus YLR113W, strain HOG1, hits give low values 0.957 | locus YLR133W, strain CKI1, hits give low values 0.979 | locus YLR403W, strain SFP1, hits give low values 0.938 | locus YML070W, strain DAK1, hits give low values 0.978 | locus YMR001C, strain CDC5, hits give low values 0.984 | locus YMR205C, strain PFK2 (second series), hits give low values 1 | locus YMR277W, strain FCP1, hits give low values 0.988 | locus YNL006W, strain LST8, hits give low values 0.984 | locus YNL020C, strain ARK1, hits give low values 0.974 | locus YNL161W, strain CBK1, hits give low values 0.971 | locus YNL183C, strain NPR1, hits give low values 1.07 | locus YNL207W, strain RIO2, hits give low values 0.967 | locus YNL222W, strain SSU72, hits give low values 1 | locus YNL307C, strain MCK1 (second series), hits give low values 0.977 | locus YOL078W, strain AVO1, hits give low values 0.985 | locus YOL136C, strain PFK27, hits give low values 0.964 | locus YOR061W, strain CKA2, hits give low values 0.986 | locus YOR119C, strain RIO1, hits give low values 1.04 | locus YOR231W, strain MKK1, hits give low values 1.05 | locus YOR329C, strain SCD5, hits give low values 0.984 | locus YPL031C, strain PHO85, hits give low values 0.973 | locus YPL153C, strain RAD53, hits give low values 0.964 | locus YPL204W, strain HRR25, hits give low values 0.949 | locus YPL209C, strain IPL1, hits give low values 0.99 | locus YPL256C, strain CLN2, hits give low values 0.984 | locus YPR025C, strain CCL1, hits give low values 0.988 | locus YPR106W, strain ISR1, hits give low values 0.994 | locus YPR111W, strain DBF20, hits give low values 0.991 | strain NNK1, hits give low values 0.982 | strain TSCII, hits give low values 0.976
